We go through ten compounds from PubChem BioAssay (Tox21).

A short description of assay [1]: qHTS assay to identify small molecule agonists of the androgen receptor (AR) signaling pathway in the presence of an antagonist - cell viability counter screen (AID 1259379). Note: nearly all actives have a fitted effect of over 25% in size. Note: potency is the fitted concentration of half-maximal effect. In short, it runs like this: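 Seed MDA-kb2 at 3,000 cells/well; incubate 5 hr, 37C, 0% CO2. Add nilutamide to 3.0uM final, then pin compounds at 15 concentrations. Incubate 16 hr. Add CellTiter-Fluor at 15 hr, read fluorescence after 1 hr.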
On the technique in general: Quantitative high-throughput screening tests each substance at several concentrations.

The nature of assay [2]: qHTS assay to identify small molecule antagonists of the estrogen receptor beta (ER-beta) signaling pathway - cell viability counter screen (AID 1259382). Note: nearly all actives have a fitted effect of over 55% in size. Note: potency is the fitted concentration of half-maximal effect. In a few lines:
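In this multiplexed counter screen, cells were seeded at 2,000 per well in medium with 2% charcoal-stripped FBS and incubated 6 hr before compound and 1nM final E2 were added. Sixteen hours later, ATP-based luminescence reported viability.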

Assay [3] can be described thus: qHTS assay to identify small molecule agonists of the estrogen receptor alpha (ER-alpha) signaling pathway in the presence of an antagonist - cell viability counter screen (AID 1259386).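 Note: cells exposed to compounds for 22 h at 37 °C before the viability read; nearly all actives have a fitted effect of over 30% in size.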 Note: potency is the fitted concentration of half-maximal effect. In short, it runs like this:
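Viability counter screen using VM7Luc4E2 (full-length ER-alpha, four ERE-luciferase). The cells were treated with compounds alongside ICI-182,780 10.0nM for 22hr, and live-cell protease fluorescence was quantified with CellTiter-Fluor.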

Assay [4] is described as follows: qHTS assay to identify small molecule antagonists of the progesterone receptor (PR) signaling pathway - cell viability counter screen (AID 1346798). Note: nearly all actives have a fitted effect of over 50% in size. Note: potency is the fitted concentration of half-maximal effect. In short, it runs like this: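 HEK293T PR-UAS-bla, 2% charcoal-stripped FBS; 4 hr pre-plate; cpd + R5020, 16 h 37C; LiveBLAzer read first; then CellTiter-Glo 30 min RT, luminescence.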
Assay [5] is described as follows: qHTS assay to identify small molecule agonists of the progesterone receptor (PR) signaling pathway - cell viability counter screen (AID 1346799; calls by dose curve; note: nearly all actives have a fitted effect of over 45% in size; note: potency is the fitted concentration of half-maximal effect). In short, it runs like this: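 Luminescence from CellTiter-Glo, added after the beta-lactamase FRET read in the same wells, gave cytotoxicity in PR-UAS-bla HEK293T cells treated with compounds for 16 hr at 37C.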
A short description of assay [6]: qHTS assay to identify small molecule agonists of the TGF-beta/Smad signaling pathway - cell viability counter screen (AID 1346829). Note: nearly all actives have a fitted effect of over 45% in size. Note: potency is the fitted concentration of half-maximal effect. In short, it runs like this:
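CellTiter-Glo luminescence readout; SBE-bla HEK 293T cells, overnight plating, compound 5 hr at 37 C/5% CO2, then bla substrate 2 hr RT, then CellTiter-Glo 30 min RT.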

In assay [7] the target is Thyrotropin-releasing hormone receptor (Homo sapiens) (UniProt P34981). The assay can be described thus: qHTS assay to identify small molecule antagonists of the thyrotropin-releasing hormone receptor (TRHR) signaling pathway (AID 1346877; active = well fitted inhibition curve with a large enough effect in the repeat runs, not every such curve was filed as active; note: series mostly up to about 51 µM). In short, it runs like this: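 Following an 18 h incubation at 37 °C and a 2 h calcium dye load, TRHR-HEK293 cells were exposed to compound (5 min, room temperature) and challenged with TRH, 1 nM final.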

Assay [8] shares this target. The assay can be described thus: qHTS assay to identify small molecule agonists of the thyrotropin-releasing hormone receptor (TRHR) signaling pathway (AID 1346891; calls by dose curve; note: series mostly up to about 58 µM). In short, it runs like this: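 Intracellular calcium rise, read as fluorescence every second for 3 min, served as the agonist signal in dye-loaded HEK293 cells expressing TRHR; each compound ran at 15 concentrations in triplicate.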

Assay [9] is described as follows: Human pregnane X receptor (PXR) small molecule agonists, qHTS cell viability counter screen (AID 1346977). Note: nearly all actives have a fitted effect of over 50% in size. Note: potency is the fitted concentration of half-maximal effect. In short, it runs like this: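 PXR-Luc HepG2, 2,000 cells/well, 5% charcoal-stripped FBS; 5hr settle; cpd 24hr, 37C/5% CO2; CellTiter-Fluor at 23hr, read 1hr later (fluorescence).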
In assay [10] the target is Androgen receptor (Homo sapiens) (UniProt P10275). The assay can be described thus: qHTS assay to identify small molecule agonists of the androgen receptor (AR) signaling pathway in the presence of an antagonist (AID 1259381; calls by dose curve; note: nearly all actives have a fitted effect of over 15% in size). In a few lines:
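Test compounds at 15 concentrations were incubated for 16hr with MDA-kb2 reporter cells in presence of 3.0uM nilutamide (final). Signal: ONE-Glo luciferase luminescence.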

Assay [11] is described as follows: qHTS assay to identify small molecule agonists or antagonists of the thyroid stimulating hormone receptor (TSHR) signaling pathway - wild type cell line counter screen (AID 1259384; calls by dose curve). In a few lines: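 Wild-type HEK293 cells were plated 18 h at 37 C/5% CO2, pin-dosed with compound plus Ro20-1724 medium, held 30 min at room temperature, then given cAMP-d2 and anti-cAMP-cryptate; fluorescence was read after 1 h. Fifteen concentrations, triplicate.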

Assay [12] is described as follows: qHTS assay to identify small molecule agonists of the TGF-beta/Smad signaling pathway (AID 1346859; active = well fitted activation curve with a large enough effect in the signal ratio in the repeat runs, not every such curve was filed as active; the % refers to the signal ratio; note: series mostly up to about 77 µM). In a few lines: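 SBE-bla HEK 293T, 4,000 cells/well, plated o/n; cpd in DMSO, 5 hr, 37 C/5% CO2; B/G FRET substrate 2 hr RT; ex 405, em 460/530 nm.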
For assay [13], the target named is Estrogen receptor (Homo sapiens) (UniProt P03372). The assay can be described thus: qHTS assay to identify small molecule agonists of the estrogen receptor alpha (ER-alpha) signaling pathway in the presence of an antagonist (AID 1259383; calls by dose curve; note: top concentration of the series differs between compounds; nearly all actives have a fitted effect of over 15% in size). In short, it runs like this: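 Stably transfected VM7Luc4E2 reporter cells, kept 5 days in charcoal-stripped serum, received ICI-182,780 at 10.0nM final before compound addition. Following 22hr incubation at 37C and 5% CO2, luciferase signal was read by luminescence.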

For assay [14], the target named is Thyrotropin receptor (Homo sapiens) (UniProt P16473). The assay can be described thus: qHTS assay to identify small molecule antagonists of the thyroid stimulating hormone receptor (TSHR) signaling pathway (AID 1259385; calls by dose curve; note: nearly all actives have a fitted effect of over 20% in size). In a few lines:
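TSHR-HEK293 cells were plated and held 18 h at 37C/5% CO2, then given compound plus Ro20-1724 and stimulated with TSH at 1.5 ng/mL final. After 30 min at room temperature, cAMP was detected with cAMP-d2/anti-cAMP-cryptate (1 h) by fluorescence.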

Assay [15] concerns the target Progesterone receptor (Homo sapiens) (UniProt P06401). The assay can be described thus: qHTS assay to identify small molecule agonists of the progesterone receptor (PR) signaling pathway (AID 1346784; calls by dose curve; note: nearly all actives have a fitted effect of over 30% in size). In short, it runs like this:
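Beta-lactamase reporter read-out: after 16 hr compound treatment at 37C and a further 2 hr at room temperature with LiveBLAzer B/G FRET substrate, fluorescence was measured in PR-UAS-bla HEK 293T cells grown in 2% charcoal-stripped serum.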

Assay [16] in a line: qHTS assay to identify small molecule antagonists of the TGF-beta/Smad signaling pathway - cell viability counter screen (AID 1346824). Note: nearly all actives have a fitted effect of over 50% in size. Note: potency is the fitted concentration of half-maximal effect. In a few lines:
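SBE-bla HEK 293T cells were plated overnight at 37 C, then given compounds in DMSO plus TGF-beta1 (added as 0.25 ng/mL solution) for 5 hr. After the bla read, CellTiter-Glo was added to the same wells and luminescence read after 30 min at room temperature.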

Assay [17] addresses Progesterone receptor (Homo sapiens) (UniProt P06401). The assay can be described thus: qHTS assay to identify small molecule antagonists of the progesterone receptor (PR) signaling pathway (AID 1346795; active = well fitted inhibition curve with a large enough effect in the signal ratio in the repeat runs, not every such curve was filed as active; the % refers to the signal ratio; note: potency is the fitted concentration of half-maximal effect). In short, it runs like this: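 Read-out is fluorescence from the LiveBLAzer B/G FRET substrate, cleaved by a UAS-controlled beta-lactamase in PR-UAS-bla HEK293T cells after 16 hr exposure to compound plus 1 nM promegestone (final), followed by 2 hr at room temperature.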

The nature of assay [18]: qHTS assay to identify small molecule agonists of the estrogen receptor beta (ER-beta) signaling pathway - cell viability counter screen (AID 1259380). Note: potency is the fitted concentration of half-maximal effect; nearly all actives have a fitted effect of over 30% in size. In short, it runs like this:
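CellTiter-Glo read, 30 min RT, same wells as bla assay; cells ER-beta-UAS-bla HEK293T; 16 hr compound, 37C; medium 2% charcoal-stripped FBS.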

Where “and” joins values, the source holds several entries; their conditions need not be identical. Equal entries are not always repeated. Results filed as inconclusive are left out. A structure can be active in one record and inactive in another. Calls of active or inactive are those of the source. Unless noted, calls come from the whole dose curve; as a rule, active = well fitted curve in the direction sought with a large enough effect in the repeat runs; inconclusive = weak or mixed curves; inactive = no such curve, though single readings can be large; an effect the other way counts as inactive or inconclusive.

Chain of Thyrotropin receptor (Homo sapiens) (P16473 whole entry, looked up): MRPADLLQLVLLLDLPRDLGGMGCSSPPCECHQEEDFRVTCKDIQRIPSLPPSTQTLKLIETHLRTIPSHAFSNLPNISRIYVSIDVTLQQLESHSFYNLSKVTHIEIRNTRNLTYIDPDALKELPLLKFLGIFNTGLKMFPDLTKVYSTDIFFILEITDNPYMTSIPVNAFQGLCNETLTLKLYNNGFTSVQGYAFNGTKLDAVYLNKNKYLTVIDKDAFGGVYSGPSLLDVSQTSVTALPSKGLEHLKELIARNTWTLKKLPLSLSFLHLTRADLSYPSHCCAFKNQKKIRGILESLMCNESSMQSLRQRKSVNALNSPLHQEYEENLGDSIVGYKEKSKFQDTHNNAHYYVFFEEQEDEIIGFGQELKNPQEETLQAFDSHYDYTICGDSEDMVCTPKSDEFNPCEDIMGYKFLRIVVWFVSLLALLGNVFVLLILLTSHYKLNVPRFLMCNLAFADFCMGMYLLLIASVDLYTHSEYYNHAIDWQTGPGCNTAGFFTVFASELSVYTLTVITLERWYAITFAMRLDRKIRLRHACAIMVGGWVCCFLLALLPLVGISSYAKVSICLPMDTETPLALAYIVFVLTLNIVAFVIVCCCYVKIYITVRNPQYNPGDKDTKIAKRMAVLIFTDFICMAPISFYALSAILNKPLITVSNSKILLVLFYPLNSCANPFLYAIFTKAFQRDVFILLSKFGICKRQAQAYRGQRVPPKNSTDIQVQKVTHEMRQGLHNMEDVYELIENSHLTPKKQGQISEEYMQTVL
Chain of Progesterone receptor (Homo sapiens) (P06401 whole entry, looked up): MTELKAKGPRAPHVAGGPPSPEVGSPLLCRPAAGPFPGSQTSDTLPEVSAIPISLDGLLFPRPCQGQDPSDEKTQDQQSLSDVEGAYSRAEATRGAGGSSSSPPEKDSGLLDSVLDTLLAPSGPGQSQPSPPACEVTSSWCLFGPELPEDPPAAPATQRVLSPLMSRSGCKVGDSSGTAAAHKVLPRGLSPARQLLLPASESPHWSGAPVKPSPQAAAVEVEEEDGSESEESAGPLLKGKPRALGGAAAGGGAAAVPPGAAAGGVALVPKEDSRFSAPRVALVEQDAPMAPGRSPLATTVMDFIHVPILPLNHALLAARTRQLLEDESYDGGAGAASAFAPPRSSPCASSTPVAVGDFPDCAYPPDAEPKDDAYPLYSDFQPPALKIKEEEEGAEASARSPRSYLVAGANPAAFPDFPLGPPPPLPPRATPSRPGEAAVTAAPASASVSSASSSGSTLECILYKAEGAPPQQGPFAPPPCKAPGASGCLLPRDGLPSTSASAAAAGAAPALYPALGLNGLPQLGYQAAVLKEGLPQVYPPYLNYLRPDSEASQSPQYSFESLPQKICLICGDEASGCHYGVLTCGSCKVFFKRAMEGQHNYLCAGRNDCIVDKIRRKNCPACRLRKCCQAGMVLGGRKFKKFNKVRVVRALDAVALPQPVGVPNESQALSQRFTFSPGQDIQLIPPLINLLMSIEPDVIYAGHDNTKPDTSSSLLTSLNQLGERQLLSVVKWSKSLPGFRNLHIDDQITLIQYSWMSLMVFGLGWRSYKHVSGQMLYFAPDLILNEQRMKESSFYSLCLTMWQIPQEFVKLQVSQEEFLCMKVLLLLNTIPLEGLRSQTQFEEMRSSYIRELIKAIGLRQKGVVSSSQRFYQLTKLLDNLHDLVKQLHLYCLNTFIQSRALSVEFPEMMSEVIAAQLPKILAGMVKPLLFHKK
Chain of Thyrotropin-releasing hormone receptor (Homo sapiens) (P34981 whole entry, looked up): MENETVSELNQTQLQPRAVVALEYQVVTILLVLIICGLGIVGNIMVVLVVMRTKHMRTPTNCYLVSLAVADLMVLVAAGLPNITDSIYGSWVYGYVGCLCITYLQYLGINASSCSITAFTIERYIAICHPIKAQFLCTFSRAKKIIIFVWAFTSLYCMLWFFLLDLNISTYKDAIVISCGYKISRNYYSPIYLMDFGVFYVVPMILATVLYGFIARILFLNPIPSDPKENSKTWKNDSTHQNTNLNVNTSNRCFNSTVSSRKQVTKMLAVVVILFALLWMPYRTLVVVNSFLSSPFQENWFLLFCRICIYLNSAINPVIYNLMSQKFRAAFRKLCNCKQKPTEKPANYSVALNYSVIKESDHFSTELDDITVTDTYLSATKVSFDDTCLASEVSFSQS
Chain of Estrogen receptor (Homo sapiens) (P03372 whole entry, looked up): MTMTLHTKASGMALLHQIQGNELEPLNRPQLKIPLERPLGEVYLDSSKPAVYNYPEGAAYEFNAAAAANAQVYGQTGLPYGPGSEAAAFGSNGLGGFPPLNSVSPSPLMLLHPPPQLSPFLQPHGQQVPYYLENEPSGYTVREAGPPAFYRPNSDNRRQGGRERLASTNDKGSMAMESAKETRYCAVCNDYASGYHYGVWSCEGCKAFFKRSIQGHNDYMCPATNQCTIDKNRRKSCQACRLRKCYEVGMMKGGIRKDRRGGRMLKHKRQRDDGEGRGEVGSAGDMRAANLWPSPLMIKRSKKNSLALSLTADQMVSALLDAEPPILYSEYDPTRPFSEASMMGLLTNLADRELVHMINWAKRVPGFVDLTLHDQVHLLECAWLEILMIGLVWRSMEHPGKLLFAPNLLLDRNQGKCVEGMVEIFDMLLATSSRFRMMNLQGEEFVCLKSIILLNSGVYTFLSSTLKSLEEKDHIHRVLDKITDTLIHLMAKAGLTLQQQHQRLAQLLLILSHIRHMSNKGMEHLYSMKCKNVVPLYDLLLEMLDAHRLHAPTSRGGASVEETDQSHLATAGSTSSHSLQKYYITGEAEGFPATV
Chain of Androgen receptor (Homo sapiens) (P10275 whole entry, looked up): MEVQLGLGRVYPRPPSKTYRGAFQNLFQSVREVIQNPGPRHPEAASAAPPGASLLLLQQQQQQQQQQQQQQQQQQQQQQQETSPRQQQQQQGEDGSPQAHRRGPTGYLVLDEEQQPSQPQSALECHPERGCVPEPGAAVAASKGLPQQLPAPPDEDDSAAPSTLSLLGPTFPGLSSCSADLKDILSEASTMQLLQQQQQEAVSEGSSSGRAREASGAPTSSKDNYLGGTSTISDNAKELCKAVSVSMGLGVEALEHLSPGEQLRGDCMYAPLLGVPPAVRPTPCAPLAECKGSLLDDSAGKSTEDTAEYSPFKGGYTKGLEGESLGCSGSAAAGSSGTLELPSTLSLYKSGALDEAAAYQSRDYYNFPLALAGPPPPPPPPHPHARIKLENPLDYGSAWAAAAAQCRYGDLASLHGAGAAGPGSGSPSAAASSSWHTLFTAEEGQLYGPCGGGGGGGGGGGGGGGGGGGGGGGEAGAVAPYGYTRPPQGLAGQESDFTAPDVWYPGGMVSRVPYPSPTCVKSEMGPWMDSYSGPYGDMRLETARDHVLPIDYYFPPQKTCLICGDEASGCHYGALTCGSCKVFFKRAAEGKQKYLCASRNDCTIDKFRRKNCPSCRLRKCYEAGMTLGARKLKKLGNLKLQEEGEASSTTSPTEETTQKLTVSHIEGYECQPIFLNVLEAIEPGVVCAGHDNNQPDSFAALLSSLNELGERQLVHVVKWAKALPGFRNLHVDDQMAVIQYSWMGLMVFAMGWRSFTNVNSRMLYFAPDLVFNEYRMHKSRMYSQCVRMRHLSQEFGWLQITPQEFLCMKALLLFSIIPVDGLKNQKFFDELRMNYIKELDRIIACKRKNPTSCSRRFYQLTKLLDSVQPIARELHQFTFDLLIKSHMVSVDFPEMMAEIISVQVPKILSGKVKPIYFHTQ

For the compound `Clc1ccccc1CN1CCc2sccc2C1`, the Potency result in [1], in [2], in assay [3], in assay [4], in assay [5] and in assay [6] was “inactive” in each case. For the same compound, the Potency result in assay [7], in [8] and in [9] was “inactive” in each case.

Regarding `O=C(NO)c1ccccc1`, the Potency entry in [1], in assay [10], in [6], in assay [12], in [8] and in assay [9] was “inactive” throughout. Also, the call in assay [11] was inactive.

On to `CSc1ccc2c(c1)N(CCC1CCCCN1C)c1ccccc1S2` (configuration not stated), for which the Potency in assay [1] was 54.3 µM (active) and 29.8 µM (active); in [2], 15.3 µM (active) and 13.3 µM (active); in assay [3], 68.3 µM (active) and inactive; in [4], 21.6 µM (active) and 23.7 µM (active); in [5] it was 27.2 µM (active) and 21.1 µM (active); in assay [6] it was 54.7 µM (active). Further, the Potency in [9] was 19.3 µM (active) and 26.6 µM (active). Moreover, the Potency entry in assay [13] and in [12] was “inactive” throughout.

`CCCCCCCC(=O)OCC`: the Potency result in assay [1], in assay [10], in [13], in assay [14], in assay [3] and in [4] was “inactive” in each case. Besides, the Potency result in [5], in [16], in [6], in [12], in [7] and in assay [8] was “inactive” in each case. For the same compound, in assay [9], the Potency entry is “inactive”. Also, in assay [15], the outcome was inactive.

For `CC(O)C#CC(C)O` (configuration not stated), the Potency result in assay [1], in [13], in assay [3], in assay [17], in assay [4] and in assay [5] was “inactive” each time. The Potency result in [12], in assay [7] and in [8] was “inactive” throughout. Besides, the result in assay [11] was inactive.

For the compound `CCCCCCCC/C=C\CCCCCCCC(=O)NCc1ccc(O)c(OC)c1`, the Potency entry in assay [1], in assay [2], in [3], in assay [16], in [6] and in assay [12] was “inactive” throughout. In addition, the Potency entry in [9] was “inactive”. In [15], the result was inactive.

In the case of `CCCC(CC)CCCCCCCN` (configuration not stated), the Potency is 62.6 µM (active) in assay [1] and 28 µM (active) in assay [5]. Also, the Potency entry in assay [2], in assay [13], in assay [14], in [3], in assay [17] and in assay [4] was “inactive” in each case. The Potency result in [16], in assay [6], in assay [12], in assay [7], in assay [8] and in assay [9] was “inactive” each time. In addition, the compound was called inactive in assay [11].

`Brc1ccccc1-c1ccccc1`: the Potency result in assay [1], in [2], in assay [3], in assay [16], in [6] and in assay [12] was “inactive” in each case. Besides, the Potency entry in [7], in assay [8] and in [9] was “inactive” throughout.

`CCCCCCCCCCCCCC[n+]1ccccc1`: the Potency in assay [1] was 3.06 µM (active); in assay [2], 61.1 µM (active); in [3], 54.5 µM (active); in [4], 54.5 µM (active); in assay [16], 54.9 µM (active); in assay [9] it was 8.63 µM (active). Moreover, the Potency result in [13] and in [14] was “inactive” throughout. The result in assay [11] was inactive.

For `C=CC(=O)OCCOCC(CC)(COCCOC(=O)C=C)COCCOC(=O)C=C`, the Potency was 40.2 µM (active) in assay [1]; 89.9 µM (active) in assay [18]; 35.8 µM (active) in [3]; 28.4 µM (active) in assay [17]; 63.7 µM (active) in assay [4]; 63.7 µM (active) in assay [5]. In assay [9], the Potency is 63.7 µM (active). Moreover, in [11], the compound was called inactive. The Potency entry in assay [14], in [16], in assay [6] and in assay [12] was “inactive” throughout.
